Measurements reported in PubChem BioAssay AID1159580 (chemical genetic matrix, 2015).
The campaign covered roughly 5,500 compounds. About 2,000 (36%) were called active. Roughly 18% stayed inconclusive and do not appear here. Cut-off read from the data, not from the text of the source: active = normalized growth mostly below about 0.91 (no sharp cut-off); inconclusive = no clear call, values can overlap the other calls; inactive = mostly above about 0.92. This is one part of the list.

Test: chemical genetic growth profiling, strain panel (AID 1159580);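 note: tested at 20 µM; growth read once vehicle control cultures reached saturation at 30 °C; 1 = growth at the plate median or of vehicle wells; lower values mean less growth of the strain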
Conditions: S. cerevisiae deletion strains, growth OD
[1] = locus YAL013W, strain DEP1, hits give low values
[2] = locus YGR078C, strain PAC10, hits give low values
[3] = locus YJR075W, strain HOC1, hits give low values
[4] = locus YMR307W, strain GAS1, hits give low values

Measured: normalized growth

CN1C[C@@H](CS(=O)(=O)N(C)C)C[C@@H]2c3cccc4c3c(cn4C)C[C@H]21
inactive: [1] 1 | locus YAL040C, strain CLN3, hits give low values 1.01 | locus YCL061C, strain MRC1 (second series), hits give low values 1 | locus YDR363W, strain ESC2, hits give low values 1.01 | locus YER002W, strain NOP16, hits give low values 1.01 | [2] 1.01 | [3] 1 | [4] 1.03 | locus YNL175C, strain NOP13, hits give low values 1.01 | locus YNL197C, strain WHI3, hits give low values 1.02 | locus YNL224C, strain SQS1, hits give low values 1.01 | locus YOR083W, strain WHI5 (second series), hits give low values 1.03

Cc1c(C)c(C)c(CO)c(C)c1C
inactive: [1] 0.988 | locus YBR229C, strain ROT2, hits give low values 1.01 | locus YDL101C, strain DUN1, hits give low values 1.01 | locus YDR150W, strain NUM1, hits give low values 0.981 | locus YEL061C, strain CIN8, hits give low values 0.996 | [2] 0.998 | locus YHR030C, strain SLT2, hits give low values 1.06 | locus YHR087W, strain rtc3, hits give low values 1.01 | locus YJL187C, strain SWE1, hits give low values 1 | locus YJR043C, strain POL32, hits give low values 1 | [3] 1.04 | locus YLR039C, strain RIC1, hits give low values 0.98 | locus YLR058C, strain SHM2 (second series), hits give low values 1.02 | locus YLR085C, strain ARP6, hits give low values 1.06 | locus YLR262C, strain YPT6, hits give low values 0.955 | locus YML094W, strain GIM5, hits give low values 0.996 | locus YMR219W, strain ESC1, hits give low values 1.01 | locus YMR263W, strain SAP30, hits give low values 0.993 | [4] 1.03 | locus YNL153C, strain GIM3, hits give low values 0.97 | locus YNL298W, strain CLA4 (second series), hits give low values 1.04 | locus YNL322C, strain KRE1, hits give low values 1.01 | locus YNR030W, strain Alg12, hits give low values 1 | locus YPL055C, strain LGE1, hits give low values 0.997 | locus YPL241C, strain CIN2, hits give low values 0.989 | locus YPR135W, strain CTF4, hits give low values 1
